Data: the supplement of paper PMC10849652
Of roughly 7,900 targets only a part is listed; those with a hit were picked by preference. About 0.6% of all pairs of compound and target were hits.

Assays:
Assay in all cases: log2 fold change, soluble protein after heating vs DMSO (PISA); higher = thermal stabilisation; K562 cells, 10 uM, 30 min; active = over 0.2 and 3.5 SD of the protein, either way, in both replicates (recomputed)
[1] = compound: C1=CC=C(C=C1)[C@H](COC2=CC3=C(C=C2)NC(=O)N3)NC(=O)C4=CC=CN(C4=O)CC5=CC(=C(C=C5)F)F
How it was run: (§1)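 K562 cells (2×10^6 cells/mL) were treated with 10 μM compound for 30 min, and aliquots were heated for 3 min over 48°C-58°C. Pooled aliquots were extracted in PBS with 0.5% NP-40 at 4°C, and the supernatant after 21,000xg for 90 min was measured by TMTpro 16plex LC-MS/MS with channel sums equalised. Reported thermal stability, relative to control samples and from duplicates, is a log2 fold change.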

[2] = compound: CC1=C(SC2=C1C(=N[C@H](C3=NN=C(N32)C)CC(=O)N)C4=CC=C(C=C4)Cl)C
How it was run: as §1

[3] = compound: CC1=C2C(=CC=C1)N=C(N(C2=O)C3=CC=CC=C3C)CN4C=NC5=C(N=CN=C54)N
How it was run: as §1

[4] = compound: Cc1sc2c(c1C)C(c1ccc(Cl)cc1)=N[C@@H](CC(=O)OC(C)(C)C)c1nnc(C)n1-2
How it was run: as §1

[5] = compound: c1ccc([C@@H]2C[C@H]2NC2CCNCC2)cc1
How it was run: as §1

Measured: log2 fold change

SSB (UniProt P05455)
Sequence of UniProt P05455 (P05455 whole entry, looked up): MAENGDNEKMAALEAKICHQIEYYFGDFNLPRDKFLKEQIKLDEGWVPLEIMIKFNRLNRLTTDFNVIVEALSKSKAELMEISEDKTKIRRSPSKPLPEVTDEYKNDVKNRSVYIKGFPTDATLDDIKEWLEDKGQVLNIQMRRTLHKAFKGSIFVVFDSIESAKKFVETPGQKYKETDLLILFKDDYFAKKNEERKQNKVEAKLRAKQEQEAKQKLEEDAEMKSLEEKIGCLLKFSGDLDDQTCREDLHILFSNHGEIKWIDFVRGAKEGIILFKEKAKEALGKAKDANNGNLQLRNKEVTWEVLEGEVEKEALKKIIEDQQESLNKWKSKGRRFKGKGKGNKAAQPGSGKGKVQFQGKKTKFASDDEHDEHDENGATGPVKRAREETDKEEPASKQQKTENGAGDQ
inactive: [1] -0.02 | [2] 0.088 | [3] 0.014 | [4] 0.007 | [5] 0.055

SNW1 (UniProt Q13573)
inactive: [1] 0.03 | [2] 0.015 | [3] -0.036 | [4] 0.055 | [5] -0.035

SP3 (UniProt Q02447)
inactive: [1] 0.018 | [2] -0.024 | [3] -0.043 | [4] 0.025 | [5] 0.009

TEX30 (UniProt Q5JUR7)
inactive: [1] -0.162 | [2] -0.141 | [3] 0.235 | [4] 0.12 | [5] 0.052

TFRC (UniProt P02786)
Sequence of UniProt P02786 (P02786 whole entry, looked up): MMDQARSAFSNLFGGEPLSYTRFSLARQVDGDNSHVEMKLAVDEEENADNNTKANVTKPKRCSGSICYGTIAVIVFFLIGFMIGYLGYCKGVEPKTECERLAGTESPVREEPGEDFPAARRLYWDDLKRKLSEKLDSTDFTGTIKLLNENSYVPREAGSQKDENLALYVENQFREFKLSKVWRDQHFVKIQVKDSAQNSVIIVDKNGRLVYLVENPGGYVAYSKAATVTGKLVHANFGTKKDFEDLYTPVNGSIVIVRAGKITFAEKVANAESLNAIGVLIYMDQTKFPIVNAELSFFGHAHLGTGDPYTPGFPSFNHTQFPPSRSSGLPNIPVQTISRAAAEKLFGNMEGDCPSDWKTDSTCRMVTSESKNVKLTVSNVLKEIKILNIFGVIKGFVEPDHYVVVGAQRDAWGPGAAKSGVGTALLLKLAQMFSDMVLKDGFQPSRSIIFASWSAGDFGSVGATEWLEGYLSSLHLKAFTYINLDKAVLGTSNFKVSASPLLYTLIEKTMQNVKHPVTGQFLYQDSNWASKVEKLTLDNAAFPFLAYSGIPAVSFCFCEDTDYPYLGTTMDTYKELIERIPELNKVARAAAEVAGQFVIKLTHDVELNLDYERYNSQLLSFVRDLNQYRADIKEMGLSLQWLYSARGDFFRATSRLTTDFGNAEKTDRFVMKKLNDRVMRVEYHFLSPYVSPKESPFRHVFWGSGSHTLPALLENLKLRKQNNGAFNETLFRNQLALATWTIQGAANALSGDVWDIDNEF
inactive: [1] 0.058 | [2] 0.032 | [3] 0.008 | [4] 0.011 | [5] 0.021

STARD7 (UniProt Q9NQZ5)
inactive: [1] -0.018 | [2] 0.075 | [3] 0.145 | [4] 0.063 | [5] -0.017

SPAG9 (UniProt O60271)
inactive: [1] -0.033 | [2] 0.002 | [3] 0.071 | [4] 0.024 | [5] -0.006

TLK2 isoform 2 (UniProt Q86UE8)
inactive: [1] 0.006 | [2] 0.021 | [3] 0.041 | [4] -0.007 | [5] 0.051

STXBP5 (UniProt Q5T5C0)
inactive: [1] -0.011 | [2] 0.017 | [3] 0.15 | [4] -0.04 | [5] -0.027

SLC35A1 (UniProt P78382)
inactive: [1] -0.046 | [2] -0.108 | [3] 0.05 | [4] -0.07 | [5] 0.013

SRI (UniProt P30626)
inactive: [1] -0.034 | [2] 0.111 | [3] 0.043 | [4] -0.093 | [5] -0.064

SLC27A1 (UniProt Q6PCB7)
inactive: [1] -0.02 | [2] 0.161 | [3] 0.293 | [4] 0.11 | [5] -0.029

TBK1 (UniProt Q9UHD2)
inactive: [1] -0.014 | [2] 0.007 | [3] 0.041 | [4] 0.011 | [5] -0.049

SNX1 (UniProt Q13596)
Sequence of UniProt Q13596 (Q13596 whole entry, looked up): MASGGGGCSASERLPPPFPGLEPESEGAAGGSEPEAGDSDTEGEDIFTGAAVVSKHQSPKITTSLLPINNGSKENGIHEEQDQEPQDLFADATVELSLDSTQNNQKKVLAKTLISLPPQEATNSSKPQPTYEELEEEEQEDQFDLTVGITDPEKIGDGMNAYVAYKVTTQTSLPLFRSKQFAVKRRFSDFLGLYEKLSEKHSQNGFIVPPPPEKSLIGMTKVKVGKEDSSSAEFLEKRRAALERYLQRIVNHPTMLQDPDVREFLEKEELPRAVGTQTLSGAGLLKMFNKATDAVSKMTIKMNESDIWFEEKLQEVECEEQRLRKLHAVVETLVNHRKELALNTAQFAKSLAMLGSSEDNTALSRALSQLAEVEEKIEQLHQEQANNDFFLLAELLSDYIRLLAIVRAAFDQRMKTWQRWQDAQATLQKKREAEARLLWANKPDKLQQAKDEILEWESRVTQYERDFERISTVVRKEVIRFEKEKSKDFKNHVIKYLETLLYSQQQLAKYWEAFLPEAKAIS
inactive: [1] -0.019 | [2] 0.029 | [3] 0.038 | [4] -0.003 | [5] -0.07

TM9SF4 (UniProt Q92544)
inactive: [1] -0.038 | [2] 0.008 | [3] -0.001 | [4] -0.047 | [5] -0.032

SYK (UniProt P43405)
inactive: [1] 0.21 | [2] -0.221 | [3] -0.041 | [4] 0.132 | [5] -0.105

SLC39A11 (UniProt Q8N1S5)
inactive: [1] 0.053 | [2] 0.072 | [3] 0.078 | [4] -0.323 | [5] -0.003

SRSF4 (UniProt Q08170)
inactive: [1] 0.09 | [2] -0.166 | [3] -0.124 | [4] 0.073 | [5] 0.096

STAT5B (UniProt P51692)
inactive: [1] 0.036 | [2] 0.08 | [3] 0.05 | [4] 0.033 | [5] 0.052

SMARCAD1 isoform 2 (UniProt Q9H4L7)
inactive: [1] -0.029 | [2] 0.071 | [3] 0.214 | [4] -0.129 | [5] 0.004

TAOK3 (UniProt Q9H2K8)
Sequence of UniProt Q9H2K8 (Q9H2K8 whole entry, looked up): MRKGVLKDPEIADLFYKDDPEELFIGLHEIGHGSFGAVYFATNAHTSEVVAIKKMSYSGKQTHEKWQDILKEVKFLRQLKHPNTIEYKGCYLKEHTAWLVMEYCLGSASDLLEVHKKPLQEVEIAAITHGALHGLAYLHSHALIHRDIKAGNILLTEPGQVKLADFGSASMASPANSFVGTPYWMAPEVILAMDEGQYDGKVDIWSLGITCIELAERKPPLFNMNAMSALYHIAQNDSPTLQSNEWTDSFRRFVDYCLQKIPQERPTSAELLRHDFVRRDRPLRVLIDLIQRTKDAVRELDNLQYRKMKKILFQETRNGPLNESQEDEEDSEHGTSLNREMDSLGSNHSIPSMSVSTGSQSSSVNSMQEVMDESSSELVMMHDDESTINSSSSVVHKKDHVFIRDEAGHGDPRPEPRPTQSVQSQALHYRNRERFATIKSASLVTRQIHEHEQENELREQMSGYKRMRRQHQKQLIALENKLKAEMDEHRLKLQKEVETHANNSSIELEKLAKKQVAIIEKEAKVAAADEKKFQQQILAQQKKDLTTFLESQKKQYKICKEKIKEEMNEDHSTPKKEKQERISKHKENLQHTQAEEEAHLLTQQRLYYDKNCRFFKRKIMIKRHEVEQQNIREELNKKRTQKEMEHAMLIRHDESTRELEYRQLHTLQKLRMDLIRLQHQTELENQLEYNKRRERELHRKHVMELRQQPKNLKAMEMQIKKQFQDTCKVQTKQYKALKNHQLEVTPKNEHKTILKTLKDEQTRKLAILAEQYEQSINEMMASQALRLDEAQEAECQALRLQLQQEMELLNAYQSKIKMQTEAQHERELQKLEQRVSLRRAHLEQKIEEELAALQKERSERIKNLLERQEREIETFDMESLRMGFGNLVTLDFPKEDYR
inactive: [1] 0 | [2] 0.057 | [3] 0.002 | [4] -0.003 | [5] -0.024

SNX3 (UniProt O60493)
Sequence of UniProt O60493 (O60493 whole entry, looked up): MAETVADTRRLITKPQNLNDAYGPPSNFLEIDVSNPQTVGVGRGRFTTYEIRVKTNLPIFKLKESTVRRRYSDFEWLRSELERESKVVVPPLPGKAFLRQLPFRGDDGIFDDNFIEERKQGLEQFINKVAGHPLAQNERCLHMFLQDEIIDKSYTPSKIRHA
inactive: [1] -0.057 | [2] 0 | [3] 0.105 | [4] -0.006 | [5] -0.064

SUMO1 (UniProt P63165)
inactive: [1] -0.004 | [2] -0.097 | [3] -0.048 | [4] 0.231 | [5] 0.152

SPG21 (UniProt Q9NZD8)
inactive: [1] -0.128 | [2] -0.035 | [3] 0.031 | [4] -0.062 | [5] -0.02

SMDT1 (UniProt Q9H4I9)
inactive: [1] 0.031 | [2] 0.018 | [3] -0.081 | [4] -0.019 | [5] 0.024

SUCLG1 (UniProt P53597)
inactive: [1] 0.004 | [2] 0.073 | [3] 0.042 | [4] -0.021 | [5] -0.041

SPAST (UniProt Q9UBP0)
inactive: [1] -0.057 | [2] 0.026 | [3] 0.117 | [4] -0.016 | [5] -0.085

STRN (UniProt O43815)
Sequence of UniProt O43815 (O43815 whole entry, looked up): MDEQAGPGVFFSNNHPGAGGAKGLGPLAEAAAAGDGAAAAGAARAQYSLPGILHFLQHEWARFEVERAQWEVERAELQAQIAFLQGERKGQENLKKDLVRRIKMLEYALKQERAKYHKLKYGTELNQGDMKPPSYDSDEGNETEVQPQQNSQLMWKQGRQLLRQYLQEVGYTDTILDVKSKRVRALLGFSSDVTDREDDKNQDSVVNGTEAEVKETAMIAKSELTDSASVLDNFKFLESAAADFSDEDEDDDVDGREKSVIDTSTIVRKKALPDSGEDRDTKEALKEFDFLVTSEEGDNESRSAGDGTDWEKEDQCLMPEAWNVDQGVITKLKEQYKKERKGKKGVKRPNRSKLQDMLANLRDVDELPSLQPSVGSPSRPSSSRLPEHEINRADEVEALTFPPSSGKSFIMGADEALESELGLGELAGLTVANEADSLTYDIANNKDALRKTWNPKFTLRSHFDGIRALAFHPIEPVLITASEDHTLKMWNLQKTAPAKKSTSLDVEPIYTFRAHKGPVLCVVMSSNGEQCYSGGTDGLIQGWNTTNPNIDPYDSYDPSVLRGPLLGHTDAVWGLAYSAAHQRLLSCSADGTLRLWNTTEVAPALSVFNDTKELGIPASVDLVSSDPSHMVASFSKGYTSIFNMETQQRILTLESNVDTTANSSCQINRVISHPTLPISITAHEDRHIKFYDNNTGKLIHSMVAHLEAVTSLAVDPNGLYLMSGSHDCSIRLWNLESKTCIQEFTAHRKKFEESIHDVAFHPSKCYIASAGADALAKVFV
inactive: [1] -0.025 | [2] 0.011 | [3] -0.003 | [4] -0.108 | [5] -0.017

SPCS2 (UniProt Q15005)
inactive: [1] -0.011 | [2] 0.043 | [3] -0.034 | [4] -0.061 | [5] -0.031

STX7 (UniProt O15400)
inactive: [1] 0.023 | [2] 0.01 | [3] 0.027 | [4] -0.011 | [5] -0.011

SPINDOC (UniProt Q9BUA3)
inactive: [1] 0.03 | [2] 0.02 | [3] -0.066 | [4] 0.145 | [5] 0.041

SLC30A7 (UniProt Q8NEW0)
inactive: [1] -0.033 | [2] 0.052 | [3] -0.049 | [4] 0.039 | [5] -0.011

TK1 (UniProt P04183)
inactive: [1] 0.002 | [2] -0.008 | [3] -0.011 | [4] -0.019 | [5] 0.008

SRRM2 (UniProt Q9UQ35)
inactive: [1] -0.005 | [2] -0.015 | [3] 0 | [4] 0.05 | [5] 0.037

SRPRA (UniProt P08240)
inactive: [1] 0.001 | [2] -0.032 | [3] 0.031 | [4] -0.061 | [5] -0.038

STARD9 (UniProt Q9P2P6)
inactive: [1] -0.073 | [2] 0.147 | [3] -0.072 | [4] 0.042 | [5] -0.087

SRXN1 (UniProt Q9BYN0)
inactive: [1] -0.02 | [2] 0.086 | [3] 0.117 | [4] -0.05 | [5] 0.086

SMAP2 (UniProt Q8WU79)
inactive: [1] -0.041 | [2] 0.013 | [3] 0.086 | [4] 0.001 | [5] 0.011

SRSF3 (UniProt P84103)
inactive: [1] 0.099 | [2] -0.18 | [3] -0.159 | [4] 0.152 | [5] 0.055

THRAP3 (UniProt Q9Y2W1)
inactive: [1] 0.09 | [2] 0.193 | [3] -0.072 | [4] 0.046 | [5] 0.028

TBC1D5 isoform 2 (UniProt Q92609)
Sequence of UniProt Q92609 (Q92609 whole entry, looked up): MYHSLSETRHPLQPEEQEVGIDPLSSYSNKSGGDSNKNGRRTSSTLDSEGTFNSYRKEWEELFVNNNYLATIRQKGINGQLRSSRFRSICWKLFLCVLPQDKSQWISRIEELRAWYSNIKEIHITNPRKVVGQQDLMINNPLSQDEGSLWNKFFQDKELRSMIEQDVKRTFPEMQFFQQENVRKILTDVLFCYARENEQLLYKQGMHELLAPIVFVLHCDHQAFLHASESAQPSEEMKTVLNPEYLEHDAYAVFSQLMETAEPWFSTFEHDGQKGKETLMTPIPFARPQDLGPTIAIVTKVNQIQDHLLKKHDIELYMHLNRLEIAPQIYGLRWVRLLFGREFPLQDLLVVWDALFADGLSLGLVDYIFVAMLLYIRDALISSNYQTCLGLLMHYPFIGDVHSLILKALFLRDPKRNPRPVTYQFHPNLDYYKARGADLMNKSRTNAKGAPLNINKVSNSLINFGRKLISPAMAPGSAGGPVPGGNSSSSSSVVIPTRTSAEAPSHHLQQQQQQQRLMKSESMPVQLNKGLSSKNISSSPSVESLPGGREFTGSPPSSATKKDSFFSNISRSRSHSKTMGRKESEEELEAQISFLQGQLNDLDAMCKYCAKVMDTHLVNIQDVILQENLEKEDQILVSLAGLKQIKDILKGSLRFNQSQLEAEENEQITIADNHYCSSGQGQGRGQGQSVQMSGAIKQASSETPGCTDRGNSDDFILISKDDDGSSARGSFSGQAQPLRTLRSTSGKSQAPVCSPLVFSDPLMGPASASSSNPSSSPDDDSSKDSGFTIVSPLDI
inactive: [1] -0.046 | [2] 0.055 | [3] 0.066 | [4] 0.003 | [5] -0.034

SLC7A6 (UniProt Q92536)
inactive: [1] -0.063 | [2] 0.023 | [3] 0.053 | [4] 0.012 | [5] 0.06

SLC9A6 isoform 2 (UniProt Q92581)
Sequence of UniProt Q92581 (Q92581 whole entry, looked up): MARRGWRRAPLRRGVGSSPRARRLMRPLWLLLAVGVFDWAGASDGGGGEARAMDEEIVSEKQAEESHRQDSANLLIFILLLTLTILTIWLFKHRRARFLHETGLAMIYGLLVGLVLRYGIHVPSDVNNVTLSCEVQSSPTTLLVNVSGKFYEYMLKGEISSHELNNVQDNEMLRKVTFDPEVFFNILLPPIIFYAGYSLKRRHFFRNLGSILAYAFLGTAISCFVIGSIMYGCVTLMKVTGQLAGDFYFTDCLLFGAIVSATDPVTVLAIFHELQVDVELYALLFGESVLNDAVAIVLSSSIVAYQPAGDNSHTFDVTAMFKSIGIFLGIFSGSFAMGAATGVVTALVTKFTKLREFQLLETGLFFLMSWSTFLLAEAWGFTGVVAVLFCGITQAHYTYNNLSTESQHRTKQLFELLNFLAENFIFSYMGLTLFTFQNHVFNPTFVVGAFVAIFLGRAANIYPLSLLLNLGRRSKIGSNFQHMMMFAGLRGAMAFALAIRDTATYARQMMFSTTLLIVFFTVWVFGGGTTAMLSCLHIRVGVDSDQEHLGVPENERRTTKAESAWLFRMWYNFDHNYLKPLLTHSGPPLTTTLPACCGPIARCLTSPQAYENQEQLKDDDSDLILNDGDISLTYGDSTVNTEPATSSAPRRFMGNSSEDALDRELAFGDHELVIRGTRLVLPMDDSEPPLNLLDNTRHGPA
inactive: [1] -0.007 | [2] 0.066 | [3] 0.068 | [4] -0.014 | [5] 0.047

SREK1 isoform 2 (UniProt Q8WXA9)
inactive: [1] 0.05 | [2] -0.06 | [3] -0.039 | [4] -0.037 | [5] 0.026

SMPD4 isoform 4 (UniProt Q9NXE4)
inactive: [1] -0.094 | [2] 0.031 | [3] 0.043 | [4] -0.034 | [5] -0.104

SPECC1 (UniProt Q5M775)
inactive: [1] -0.017 | [2] -0.087 | [3] 0.105 | [4] -0.012 | [5] 0.037

TBC1D24 (UniProt Q9ULP9)
inactive: [1] -0.108 | [2] 0.152 | [3] 0.02 | [4] -0.029 | [5] -0.061

ST6GAL1 (UniProt P15907)
inactive: [1] 0.017 | [2] 0.012 | [3] 0.033 | [4] -0.018 | [5] -0.006

TBCD (UniProt Q9BTW9)
inactive: [1] -0.028 | [2] 0.03 | [3] 0.101 | [4] -0.004 | [5] -0.03

SSR4 (UniProt P51571)
inactive: [1] 0.045 | [2] 0.046 | [3] 0.002 | [4] -0.048 | [5] -0.018

SPTBN1 (UniProt Q01082)
inactive: [1] -0.002 | [2] -0.033 | [3] 0.078 | [4] 0.027 | [5] 0.013

TGFBR1 isoform 2 (UniProt P36897)
inactive: [1] -0.001 | [2] 0.029 | [3] -0.047 | [4] -0.029 | [5] 0.026

TARBP1 (UniProt Q13395)
inactive: [1] -0.058 | [2] 0.048 | [3] 0.081 | [4] -0.073 | [5] -0.027
